S2 tox – Viability Counterscreen for Primary qHTS for Inhibitors of ATXN expression | S2 cells (HEK-293 line with an ATXN2-luciferase reporter) viability, CellTiter-Fluor protease fluorescence, 24 h | 0.49% of 400,000 active | Potency, µM (highest dose often 56.7 µM), most hits filed as cytotoxic; also: potency is read from the fitted curve at half-maximal effect; nearly all actives have a fitted effect of over 40% in size
IL-1B inflam inh – qHTS for Inhibitors of Inflammasome Signaling: IL-1-beta AlphaLISA Primary Screen. THP-1 LPS/ATP IL-1B secretion, AlphaLISA, 16 h; active compounds read low. 4.7% of 360,000 active. activity change, % at 57.5 µM; in the data active = activity change below about -50%; inconclusive = mostly about -30% to -49%; also: % is scaled to controls: 0 for no effect and ±100 for the full control effect
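THP-1 cells pretreated 1 hr with compounds (up to 57.5 uM final), then stimulated with LPS (250 ng/mL final) plus ATP (1.25 mM final); secreted IL-1B measured by AlphaLISA after 16 hr, decreased signal indicating inhibition.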
TGFb SMAD3 inh – qHTS for Inhibitors of TGF-b. HepG2 CAGA-GFP TGF-b/SMAD3 reporter, GFP fluorescence, 18 h; TGF-beta stimulated, 500 pg/mL final. Potency, µM (doses to about 46.1 µM), for the others: at the highest dose activity, negative = inhibition, actives largely listed as inhibitors. 1.2% of 410,000 active. AID 588855, 2011; also: potency is read from the fitted curve at half-maximal effect; % is scaled to controls: 0 for no effect and ±100 for the full control effect; nearly all actives have a fitted effect of over 65% in size
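Inhibition of TGF-beta-driven CAGA-GFP reporter expression in HEPG2 cells is measured by cellular GFP fluorescence after 18 h stimulation with 500 pg/mL recombinant TGF-beta in 1% FBS medium at 37 degrees C.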
ATXN2 expr inh – Primary qHTS for Inhibitors of ATXN expression | HEK-293 ATXN2-luciferase reporter, luminescence, 24 h | Potency, µM (titrated, usually from 57 µM), for the others: at the top dose activity change, negative = inhibition, most hits filed as inhibitors | 0.72% of 360,000 active | AID 1745845, 2022; also: potency is read from the fitted curve at half-maximal effect; % is scaled to controls: 0 for no effect and ±100 for the full control effect; nearly all actives have a fitted effect of over 55% in size
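qHTS (up to 57 uM final) was run with 24 h compound exposure of reporter cells at 37 °C. Each well was multiplexed: SteadyGlo luminescence measured ATXN2-luciferase expression after a fluorogenic Gly-Phe-AFC viability readout (25 uM final).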
HepG2 tox – qHTS for Inhibitors of TGF-b: Cytotox Counterscreen; HepG2 CAGA-GFP viability, ATP luminescence, 18 h; 0.76% of 410,000 active; Potency, µM (titrated, usually from 46.1 µM), without a hit: top-dose activity change, negative = cytotoxicity, hits mostly cytotoxic; also: potency is read from the fitted curve at half-maximal effect
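CellTiter-Glo luminescence gave cytotoxicity after 18 hours at 37 degrees C. The cells were HepG2 CAGA-GFP in 1% FBS DMEM, stimulated with 500 pg/mL TGF-beta after compound addition. %Activity was normalised to no-cell wells (complete cell-killing) and DMSO (no toxicity), and curves were fitted and classified.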
Numbers without * were called inactive. Most compounds without a hit are left out; they make up all but 5.7% or so of the library. Unless noted, calls follow the shape of the dose curve; as a rule, active = well fitted curve in the direction sought with a large enough effect; inconclusive = small, poorly fitted or top-dose-only effect, or another doubt; inactive = no such curve, though single readings can be large; an effect the other way counts as inactive or inconclusive.

COc1cc(SC)ccc1C(=O)Nc1nc2ccccc2[nH]1 was read as S2 tox inactive, IL-1B inflam inh 47, TGFb SMAD3 inh 18%, ATXN2 expr inh 0.32µM* and HepG2 tox 10µM*.
For Cc1ccc(C2C3=C(CCCC3=O)N=C3c4ccccc4C(=O)C32)cc1 (stereo unspecified) the results were S2 tox inconclusive, IL-1B inflam inh -68*, TGFb SMAD3 inh -8%, ATXN2 expr inh -7% and HepG2 tox 1%.
`COc1ccccc1NC(=O)CN1CCC(c2nc3ccc(C)cc3[nH]2)CC1` gave S2 tox inconclusive, IL-1B inflam inh 4, TGFb SMAD3 inh -16%, ATXN2 expr inh -8% and HepG2 tox -20%.
c1ccc(-c2noc(-c3ccc4c(c3)OCO4)n2)nc1 was read as S2 tox inactive, IL-1B inflam inh 6, TGFb SMAD3 inh -10%, ATXN2 expr inh inconclusive and HepG2 tox 1.6µM*.
CCN(CC)CCCNC(=O)c1cc2c(=O)n(C)c3ccccc3c2n1C was read as S2 tox inconclusive, IL-1B inflam inh -87*, TGFb SMAD3 inh 5%, ATXN2 expr inh -23% and HepG2 tox -36%.
For O=C(N/N=C\c1ccc([N+](=O)[O-])s1)C1COc2ccccc2O1 (stereo unspecified) the results were S2 tox inconclusive, IL-1B inflam inh -53*, TGFb SMAD3 inh -3%, ATXN2 expr inh inconclusive and HepG2 tox -13%.
COc1ccc2nc(N(Cc3cccnc3)C(=O)CCc3ccccc3)sc2c1 was read as TGFb SMAD3 inh inconclusive and HepG2 tox -35%.
`COc1ccc(C2C(=O)N(C3CCC(C)CC3)CC(=O)N2CCc2ccccc2)cc1OC` (stereo unspecified) gave TGFb SMAD3 inh -11% and HepG2 tox -20%.
For Cc1ccsc1C(=O)C1CCCN(Cc2cccn2-c2ccc(Cl)cn2)C1 (stereo unspecified) the results were S2 tox inconclusive, IL-1B inflam inh -76*, TGFb SMAD3 inh inconclusive and HepG2 tox -29%.
Screening COc1cccc(NC(=O)c2ccc(NCCCN3CCC(C)CC3)c([N+](=O)[O-])c2)c1 returned S2 tox inconclusive, IL-1B inflam inh -65*, TGFb SMAD3 inh -21%, ATXN2 expr inh -38% and HepG2 tox -26%.
CCCCCCN1C[C@@H](n2cc(COC(=O)c3ccccc3)nn2)[C@H](O)C[C@@H]1c1ccc(Cl)cc1 was read as S2 tox 32µM*, IL-1B inflam inh -17, TGFb SMAD3 inh 17%, ATXN2 expr inh inconclusive and HepG2 tox 1%.
For CCN(CC)CCC(c1ccc(N(C)C)cc1)c1c(OC)cc(OC)c2c1OC(=O)CC2c1ccc(N(C)C)cc1 (stereo unspecified) the results were TGFb SMAD3 inh 5% and HepG2 tox -1%.
O=C(COC(=O)/C=C/c1cccs1)Nc1nc(-c2ccccc2)cs1 was read as S2 tox inactive, IL-1B inflam inh -13, TGFb SMAD3 inh -19%, ATXN2 expr inh 4% and HepG2 tox -39%.
`CCn1c(SCc2ccc(C(=O)Nc3cc(C)cc(C)c3)cc2)nnc1-c1ccncc1` gave S2 tox inactive, IL-1B inflam inh -65*, TGFb SMAD3 inh -20%, ATXN2 expr inh -20% and HepG2 tox -2%.
O=C(O)c1ccc2nc(-c3ccccc3)sc2c1 was read as S2 tox inactive, IL-1B inflam inh -5, TGFb SMAD3 inh -3%, ATXN2 expr inh 8.9µM* and HepG2 tox -1%.
Screening CC(=NNC(=O)c1ccncc1)c1ccccc1O returned S2 tox inactive, IL-1B inflam inh 156, TGFb SMAD3 inh 0%, ATXN2 expr inh inconclusive and HepG2 tox -13%.
COc1cccc(CC2(CO)CCN(CC3=CC[C@H]4C[C@@H]3C4(C)C)CC2)c1 was read as S2 tox inconclusive, IL-1B inflam inh -55*, TGFb SMAD3 inh -18%, ATXN2 expr inh -18% and HepG2 tox -23%.
For Nc1ccc2c(c1)C(=O)C(=O)c1ccccc1-2 the results were S2 tox 6.3µM*, IL-1B inflam inh -122*, TGFb SMAD3 inh inconclusive, ATXN2 expr inh 4.5µM* and HepG2 tox 4µM*.
COc1nc(Nc2cccc([N+](=O)[O-])c2)nc(OC)n1 was read as S2 tox inactive, IL-1B inflam inh -8, TGFb SMAD3 inh 15%, ATXN2 expr inh 0% and HepG2 tox 11%.
For CCCCn1c(=O)c2oc3ccccc3c2n(Cc2ccc(OC)cc2)c1=O the results were TGFb SMAD3 inh -19% and HepG2 tox -23%.
NC(=S)N=Nc1c(O)n(Cc2ccccc2)c2ccccc12 was read as S2 tox inactive, IL-1B inflam inh 11, TGFb SMAD3 inh -14%, ATXN2 expr inh -13% and HepG2 tox -38%.
Screening COc1ccc(-c2nc(SCC(=O)NC(C)CCc3ccccc3)n[nH]2)cc1 (stereo unspecified) returned TGFb SMAD3 inh 0% and HepG2 tox -21%.
For COCCN=c1scc(-c2ccc3c(c2)NC(=O)CO3)n1/N=C(\C)c1ccc(O)cc1 the results were S2 tox inconclusive, IL-1B inflam inh -61*, TGFb SMAD3 inh -3%, ATXN2 expr inh 0% and HepG2 tox -27%.
`CSc1ccccc1OC1CCN(Cc2ccccc2)CC1` gave S2 tox inactive, IL-1B inflam inh -82*, TGFb SMAD3 inh -3%, ATXN2 expr inh -9% and HepG2 tox -14%.
CCOC(=O)C1CCCN(S(=O)(=O)c2ccc3[nH]c(=O)ccc3c2)C1 (stereo unspecified) was read as S2 tox inactive, TGFb SMAD3 inh -7%, ATXN2 expr inh -5% and HepG2 tox -47%.
`CSc1nnc(CNS(=O)(=O)c2ccc(F)cc2F)n1-c1ccccc1C` gave S2 tox inactive.
Screening CC(C)(C)c1ccc(C2CC2C(=O)N/N=C\c2ccc[nH]2)cc1 (stereo unspecified) returned S2 tox inconclusive, IL-1B inflam inh -61*, TGFb SMAD3 inh inconclusive, ATXN2 expr inh inconclusive and HepG2 tox -17%.
`CCCN1CCC(=O)N(C(CSc2ccc(OC)cc2)CC(C)C)CC1` (stereo unspecified) gave TGFb SMAD3 inh 4% and HepG2 tox -22%.
For COc1cc(OC)cc(C(=O)NCc2ccc3c(c2)CCN3C(=O)c2ccccc2)c1 the results were TGFb SMAD3 inh 10µM* and HepG2 tox -16%.
Screening Cc1csc[n+]1CC(=O)c1ccccc1 returned TGFb SMAD3 inh 3% and HepG2 tox -3%.
`Cc1cc2nccc(/C=C/c3ccc(N(C)C)cc3)c2cc1C` gave TGFb SMAD3 inh 5% and HepG2 tox -3%.
